Holding throughout (assay): NCI-60 one-dose screen, 48 h (100 = growth as untreated, 0 = no growth, -100 = all killed)
Holding throughout (settings): 10 µM unless noted

Experiment [1] concerns SR leukemia.
Experiment [2] relates to RPMI-8226 leukemia.
Experiment [3] concerns OVCAR-8 ovarian.
The test system of experiment [4] is OVCAR-5 ovarian.
Experiment [5] has as its system OVCAR-4 ovarian.
For experiment [6], the system named is SK-OV-3 ovarian.
In experiment [7] the test system is IGROV1 ovarian.
Experiment [8] concerns OVCAR-3 ovarian.
In experiment [9] the test system is HS 578T breast.
The test system of experiment [10] is NCI/ADR-RES ovarian.
Experiment [11] concerns T-47D breast.
The subject of experiment [12] is MDA-MB-435 melanoma.
Experiment [13] relates to SW-620 colon.
Experiment [14] has as its system MCF7 breast.
For experiment [15], the system named is HCT-116 colon.
Experiment [16] concerns HCC-2998 colon.
For experiment [17], the system named is KM12 colon.
The subject of experiment [18] is BT-549 breast.

Each structure is given as a SMILES string. This is part of a sample that, as a whole, favours compounds with a hit. Of some 83,000 tested, about 20% had one in any assay.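 Plates (96-well) were seeded with cells, treated with compound at one concentration, and incubated for 48 hours before percent growth was determined.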 Unmarked numbers belong to inactive results. Active and inactive are the calls of the source. Rule for the calls: active = growth percent below 10; inactive = the rest.

With `N#Cc1c(N)n2c(nc1=Nc1ccc(Cl)cc1)sc1cc(Cl)ccc12`, the growth in [1] is 22.6%; in experiment [2], 87.2%; in experiment [3] it was 64.9%; in [4] it was 105%; in experiment [5], 63.1%; in [6], 77.2%. For the same compound, the growth in [7] was 95.9%; in [8], 98.1%; in experiment [9], 33.3%; in [10], 73.1%; in experiment [11], 73.8%; in experiment [12], 102%. For the same compound, the growth in [13] was 87.9%; in [14] it was 60.5%; in [15] it was 89.1%; in [16], 107%; in [17], 29.5%.

Regarding `Fc1ccc(Nc2nc(Nc3ccc(-c4nc5ccccc5[nH]4)cc3)c3cn[nH]c3n2)cc1`, the growth is -21.1% (active) in experiment [1]; 1.66% (active) in experiment [2]; 56.8% in [3]; 106% in experiment [4]; 81.8% in experiment [5]; 90.3% in experiment [6]. The growth in [7] is 81.6%; in [8], 20.3%; in experiment [9], 93.5%; in experiment [10] it was 67.5%; in experiment [11] it was 12.1%; in [12] it was 90.3%. For the same compound, the growth in experiment [13] was 10.9%; in experiment [14] it was 4.38% (active); in experiment [16], 82.9%; in experiment [17] it was 54.4%.

Consider `COc1ccc(OC)c(Nc2nc3nonc3nc2Nc2cccc(Br)c2)c1`, for which the growth is 19.6% in experiment [1]; 2.67% (active) in experiment [2]; 10.5% in [3]; 9% (active) in [4]; 12.1% in experiment [5]; 3.28% (active) in experiment [6]. The growth in experiment [7] was 46.1%; in [8] it was 10.1%; in experiment [9] it was 7.84% (active); in [10] it was 9.06% (active); in experiment [12] it was 14.9%; in experiment [13], 11.7%. Besides, the results for the growth in [14], in [15] and in experiment [16] were 5.95% (active), 10.9% and 25%, respectively.

For the compound `O=C(Nc1cccc2[nH]c(C(F)(F)F)nc12)c1cc(Cl)ccc1Cl`, the growth was 25.3% in experiment [1]; 14.5% in experiment [2]; 26.5% in experiment [3]; 78.1% in experiment [4]; 23.2% in experiment [5]; 47.9% in [6]. In addition, the growth in experiment [7] is 35.8%; in [8], 21.4%; in [9], 53.9%; in [10], 9.82% (active); in [12], 33.3%; in experiment [13], 42.4%. Further, the growth in experiment [14] was 16.7%; in [15] it was 25.7%; in [16], 33.8%; in experiment [17] it was 20%.

Turning to `CN=C1C=CC(=C(c2ccc(N(C)C)cc2)c2ccc(N(C)C)cc2)C=C1`, the growth is -10.9% (active) in [1]; 0.425% (active) in [2]; -38.5% (active) in experiment [3]; 17.4% in experiment [4]; 7.52% (active) in experiment [5]; -15.6% (active) in experiment [6]. In addition, the growth in experiment [7] was -12.7% (active); in [8] it was -42.2% (active); in experiment [9], 32.6%; in experiment [10], 10.9%; in [11] it was 3.04% (active); in [18], -34.3% (active). Further, the growth in experiment [12] was -51% (active); in [13], 3.29% (active); in [15], -7.21% (active); in [16], -31% (active); in experiment [17], -76.2% (active).

For the compound `CC(=O)C(C(C)=O)c1nc2sc3cc(Cl)ccc3n2c(=N)c1C#N`, the growth in experiment [1] was 33.6%; in experiment [2] it was 60.8%; in experiment [3], 90.5%; in [4] it was 94.8%; in experiment [5], 71.9%; in [6], 93.8%. Also, the growth in experiment [7] was 70.4%; in experiment [8], 86.1%; in [9], 48.5%; in experiment [10], 88.3%; in experiment [11], 75.8%; in [12], 111%. In addition, the growth was 95.9% in [13]; 57.9% in experiment [14]; 87.5% in [15]; 106% in experiment [16]; 82.4% in experiment [17].

Take `C=CCN1C(=O)[C@]2(SC1=S)[C@H](c1cccc(Cl)c1)CN(C)[C@]21C(=O)NC2C=CC(Cl)=C[C@H]21` (stereo not given in full): the growth is -22.6% (active) in [1]; -5.81% (active) in [2]; 56% in experiment [3]; 80.5% in [4]; 49.4% in experiment [5]; 58% in experiment [6]. In addition, the growth is 48.3% in experiment [7]; 38.4% in experiment [8]; 56% in [9]; 38.7% in [10]; 15.6% in [11]; 34.1% in [18]. In addition, the growth in [12] is 55.1%; in experiment [13] it was 30.8%; in experiment [14], 16.9%; in [15], 33.4%; in experiment [16], 78.2%; in experiment [17] it was 64.1%.

In the case of `CC(=O)OCCc1ccccc1`, the growth was 85.3% in experiment [1]; 93.5% in [2]; 98.7% in experiment [3]; 91.2% in experiment [4]; 106% in experiment [5]; 102% in experiment [6]. The growth in experiment [7] was 101%; in experiment [8], 137%; in experiment [9], 104%; in experiment [10], 86.3%; in experiment [11], 66.7%; in experiment [18], 107%. In addition, the growth in [12] was 104%; in experiment [13], 105%; in [14] it was 103%; in experiment [15], 94.7%; in [16], 87%; in [17] it was 150%.

For `COc1ccc(C(=O)/C=C/c2cc3c(c(OC)c2)OCC(=O)N3)cc1`, the growth in experiment [1] is 20.4%; in experiment [2], 5.42% (active); in [3] it was 44.8%; in [4] it was 45.7%; in experiment [5], 53.7%; in experiment [6], 103%. Further, the growth in [7] is 80%; in [8] it was 2.27% (active); in [9], 42.3%; in experiment [10], 36.7%; in experiment [12], 26.2%; in experiment [13] it was 14.7%. The growth in experiment [14] is 31.5%; in experiment [15] it was 11.8%; in [16] it was 67.9%; in experiment [17], 14.7%.

The record behind these values is PubChem BioAssay (NCI).
